The campaign covered roughly 5,500 compounds. About 2,000 (36%) were called active. Another 18% or so got no clear call; they are omitted. Cut-off read from the data, not from the text of the source: active = normalized growth mostly below about 0.91 (no sharp cut-off); inconclusive = no clear call, values can overlap the other calls; inactive = mostly above about 0.92. This is one part of the list.
Assay: chemical genetic growth profiling, strain panel (AID 1159580);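 note: tested at 20 µM; growth read once vehicle control cultures reached saturation at 30 °C; 1 = growth at the plate median or of vehicle wells; lower values mean less growth of the strain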
Settings: S. cerevisiae deletion strains, growth OD
[1] = locus YAR019C, strain CDC15, stronger effect = lower value
[2] = locus YBL105C, strain PKC1, stronger effect = lower value
[3] = locus YBR135W, strain CKS1, stronger effect = lower value
[4] = locus YBR136W, strain MEC1, stronger effect = lower value
[5] = locus YBR160W, strain CDC28, stronger effect = lower value
[6] = locus YDL017W, strain CDC7, stronger effect = lower value
[7] = locus YDL028C, strain MPS1, stronger effect = lower value
[8] = locus YDL101C, strain DUN1, stronger effect = lower value
[9] = locus YDL108W, strain KIN28, stronger effect = lower value
[10] = locus YDL132W, strain cdc53, stronger effect = lower value
[11] = locus YDL214C, strain PRR2, stronger effect = lower value
[12] = locus YDR052C, strain DBF4, stronger effect = lower value
[13] = locus YDR054C, strain cdc34, stronger effect = lower value
[14] = locus YDR226W, strain ADK1, stronger effect = lower value
[15] = locus YDR477W, strain SNF1, stronger effect = lower value
[16] = locus YER123W, strain YCK3, stronger effect = lower value
[17] = locus YER133W, strain GLC7, stronger effect = lower value
[18] = locus YFL009W, strain cdc4, stronger effect = lower value
[19] = locus YFL029C, strain CAK1, stronger effect = lower value
[20] = locus YFR003C, strain YPI1, stronger effect = lower value
[21] = locus YFR019W, strain FAB1, stronger effect = lower value
[22] = locus YFR028C, strain CDC14, stronger effect = lower value
[23] = locus YGR040W, strain KSS1, stronger effect = lower value
[24] = locus YGR052W, strain FMP48, stronger effect = lower value
[25] = locus YGR092W, strain DBF2, stronger effect = lower value
[26] = locus YHR030C, strain SLT2, stronger effect = lower value
[27] = locus YHR079C, strain IRE1, stronger effect = lower value
[28] = locus YHR082C, strain KSP1, stronger effect = lower value
[29] = locus YHR205W, strain SCH9, stronger effect = lower value
[30] = locus YIL147C, strain SLN1, stronger effect = lower value
[31] = locus YJL095W, strain BCK1, stronger effect = lower value
[32] = locus YJL128C, strain PBS2, stronger effect = lower value
[33] = locus YJL157C, strain FAR1, stronger effect = lower value
[34] = locus YJR016C, strain ILV3, stronger effect = lower value
[35] = locus YJR066W, strain TOR1 (second series), stronger effect = lower value
[36] = locus YJR066W, strain TOR1, stronger effect = lower value
[37] = locus YKL048C, strain ELM1, stronger effect = lower value
[38] = locus YKL067W, strain YNK1, stronger effect = lower value
[39] = locus YKL101W, strain HSL1, stronger effect = lower value
[40] = locus YKL193C, strain SDS22, stronger effect = lower value
[41] = locus YKL203C, strain TOR2, stronger effect = lower value
[42] = locus YLR113W, strain HOG1, stronger effect = lower value
[43] = locus YLR133W, strain CKI1, stronger effect = lower value
[44] = locus YLR403W, strain SFP1, stronger effect = lower value
[45] = locus YML070W, strain DAK1, stronger effect = lower value
[46] = locus YMR001C, strain CDC5, stronger effect = lower value
[47] = locus YMR205C, strain PFK2 (second series), stronger effect = lower value
[48] = locus YMR277W, strain FCP1, stronger effect = lower value
[49] = locus YNL006W, strain LST8, stronger effect = lower value
[50] = locus YNL020C, strain ARK1, stronger effect = lower value
[51] = locus YNL161W, strain CBK1, stronger effect = lower value
[52] = locus YNL183C, strain NPR1, stronger effect = lower value
[53] = locus YNL207W, strain RIO2, stronger effect = lower value
[54] = locus YNL222W, strain SSU72, stronger effect = lower value
[55] = locus YNL307C, strain MCK1 (second series), stronger effect = lower value
[56] = locus YOL078W, strain AVO1, stronger effect = lower value
[57] = locus YOL136C, strain PFK27, stronger effect = lower value
[58] = locus YOR061W, strain CKA2, stronger effect = lower value
[59] = locus YOR119C, strain RIO1, stronger effect = lower value
[60] = locus YOR231W, strain MKK1, stronger effect = lower value
[61] = locus YOR329C, strain SCD5, stronger effect = lower value
[62] = locus YPL031C, strain PHO85, stronger effect = lower value
[63] = locus YPL153C, strain RAD53, stronger effect = lower value
[64] = locus YPL204W, strain HRR25, stronger effect = lower value
[65] = locus YPL209C, strain IPL1, stronger effect = lower value
[66] = locus YPL256C, strain CLN2, stronger effect = lower value
[67] = locus YPR025C, strain CCL1, stronger effect = lower value
[68] = locus YPR106W, strain ISR1, stronger effect = lower value
[69] = locus YPR111W, strain DBF20, stronger effect = lower value
[70] = strain NNK1, stronger effect = lower value
[71] = strain TSCII, stronger effect = lower value

Measured: normalized growth

Cc1cc(C(=O)Nc2ccc(Cl)cc2)nn1C(C)(C)C
active: [42] 0.801 | [66] 0.817
inactive: [1] 0.985 | [2] 1 | [3] 0.995 | [4] 1 | [5] 0.99 | [6] 0.995 | [7] 1.01 | [8] 0.984 | [9] 0.993 | [10] 0.989 | [11] 0.967 | [12] 1 | [13] 0.984 | [14] 0.987 | [15] 0.973 | [16] 0.955 | [17] 0.97 | [18] 0.989 | [19] 0.984 | [20] 1 | [21] 0.992 | [22] 1 | [23] 0.978 | [24] 0.958 | [25] 0.982 | [26] 1.08 | [27] 0.866 | [28] 1.15 | [29] 0.951 | [30] 0.998 | [31] 0.849 | [32] 0.942 | [33] 0.973 | [34] 0.984 | [35] 0.962 | [36] 1.11 | [37] 0.983 | [38] 0.976 | [39] 0.975 | [40] 0.993 | [41] 1.05 | [43] 0.967 | [44] 0.956 | [45] 0.958 | [46] 1 | [47] 0.966 | [48] 0.975 | [49] 0.992 | [50] 0.964 | [51] 0.986 | [52] 0.893 | [53] 0.998 | [54] 0.992 | [55] 0.977 | [56] 0.985 | [57] 0.96 | [58] 0.977 | [59] 1.02 | [60] 0.877 | [61] 1 | [62] 0.982 | [63] 0.957 | [64] 0.962 | [65] 1 | [67] 0.999 | [68] 0.979 | [69] 0.978 | [70] 0.984 | [71] 0.985

Cc1nn(Cc2cccc(C(=O)Nc3ccc(Cl)cc3)c2)c(C)c1Br
inactive: [1] 0.99 | [2] 0.976 | [3] 0.986 | [4] 0.976 | [5] 0.979 | [6] 0.985 | [7] 0.978 | [8] 0.981 | [9] 0.979 | [10] 0.976 | [11] 0.96 | [12] 0.986 | [13] 0.975 | [14] 0.978 | [15] 0.959 | [16] 0.946 | [17] 0.953 | [18] 0.978 | [19] 0.982 | [20] 0.977 | [21] 0.977 | [22] 0.981 | [23] 0.965 | [24] 1.01 | [25] 0.987 | [26] 1.1 | [27] 1.11 | [28] 1.06 | [29] 1.01 | [30] 0.978 | [31] 1 | [32] 0.952 | [33] 0.968 | [34] 0.985 | [35] 0.978 | [36] 1.06 | [37] 0.961 | [38] 0.965 | [39] 0.955 | [40] 0.975 | [41] 1.04 | [42] 0.923 | [43] 0.967 | [44] 0.99 | [45] 0.954 | [46] 0.979 | [47] 0.965 | [48] 0.98 | [49] 0.994 | [50] 0.965 | [51] 0.987 | [52] 1.04 | [53] 0.978 | [54] 0.981 | [55] 1 | [56] 0.973 | [57] 0.92 | [58] 0.96 | [59] 1.02 | [60] 0.968 | [61] 0.987 | [62] 0.963 | [63] 0.957 | [64] 0.935 | [65] 0.981 | [66] 1 | [67] 0.974 | [68] 0.982 | [69] 0.97 | [70] 0.982 | [71] 0.981
